Measured values taken from PubChem BioAssay AID624255 (Broad Institute, 2012).
The campaign covered roughly 77,000 compounds. About 4,600 (6%) were called active. About 1% were inconclusive and are not listed. Only a selection was taken, and actives are over-represented in it overall. Unmarked numbers belong to inactive results.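 Rule for the calls: active = mean inhibition above about 93%, with at least 55% of replicates each passing it (limit read from the data, passing the limit was not always enough); inconclusive = only one of those two conditions holds; inactive = neither condition holds.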

Experiment: T. cruzi intracellular proliferation inhibitors, primary screen, cell-based, beta-gal Tulahuen parasites, NIH3T3 host, luminescence (AID 624255)
Details: T. cruzi beta-gal in NIH3T3, GalScreen luminescence, 90 h; at 8.34 µM; stronger effect = higher value
Molecule OC[C@@H]1[C@@H](c2ccc(C#CC3(O)CCCC3)cc2)[C@@H]2CN(Cc3cncnc3)CCCCN12 has an inhibition of 18.1%.
With COCC(=O)Nc1ccc2c(c1)[C@@H]1C[C@@H](CC(=O)N3CCN(C)CC3)O[C@H](CO)[C@@H]1O2 the inhibition was -9.47%.
For C[C@H]1CCCCO[C@H](CN(C)CC2CCCCC2)[C@@H](C)CN([C@@H](C)CO)C(=O)c2cc(NS(=O)(=O)c3ccc(Cl)cc3)ccc2O1, the inhibition was 88%.
Molecule C[C@@H]1CN([C@@H](C)CO)S(=O)(=O)c2ccc(-c3cncnc3)cc2O[C@@H]1CN(C)C(=O)C1CC1 has an inhibition of 21.1%.
For O=C(Cc1ccccc1)N1CC[C@H]2[C@H](CO)Nc3ccc(-c4ccccc4F)cc3[C@H]21, the inhibition was 111% (active).
For C[C@H](CO)N1C[C@H](C)[C@@H](CN(C)C(=O)C2CCCCC2)Oc2cc(-c3ccccc3)ccc2S1(=O)=O, the inhibition was 103% (active).
For COc1ccccc1C#Cc1ccc([C@@H]2[C@@H](CO)N(C(=O)C3CC3)[C@H]2C#N)cc1, the inhibition was 88.6%.
For COc1ccc(NC(=O)N2C[C@H](O)COC[C@H]3O[C@@H](CC(=O)N4CCN(C)CC4)CC[C@@H]32)cc1, the inhibition was 7.94%.
With CNC(=O)C[C@@H]1CC[C@@H]2[C@@H](COc3ccc(NC(=O)Cc4cccs4)cc3C(=O)N2C)O1 the inhibition was -40.4%.
In the case of Cc1ccc(S(=O)(=O)Nc2ccc3c(c2)CC(=O)N([C@H](C)CO)C[C@@H](C)[C@H](CN(C)S(=O)(=O)c2c(C)noc2C)O3)cc1, the inhibition is reported as -10.8%.
With CN1c2ccc(-c3cccc(C#N)c3)cc2[C@H]2[C@H](CCN2S(=O)(=O)c2cccc(F)c2)[C@@H]1CO the inhibition was 41.7%.
In the case of C[C@@H]1CCCCO[C@H](CN(C)C(=O)CCCN(C)C)[C@H](C)CN([C@H](C)CO)C(=O)c2cc(NC(=O)CCC(F)(F)F)ccc2O1, the inhibition is reported as 16.6%.
Work on OC[C@H]1[C@@H](c2ccc(-c3ccccc3F)cc2)[C@@H]2CN(Cc3ccncc3)CCCCN12 yielded an inhibition of 93.1%.
With COCC(=O)Nc1ccc2c(c1)C(=O)N(C)C[C@@H](OC)[C@@H](C)CN(CC1CCCCC1)[C@@H](C)CO2 the inhibition was 5.52%.
C[C@H]1CN([C@@H](C)CO)S(=O)(=O)c2ccc(C3=CCCC3)cc2O[C@H]1CN(C)Cc1cccc(C(=O)O)c1 gave an inhibition of 18.6%.
For COc1ccc(C#Cc2ccc([C@@H]3[C@@H](CO)N4CCCCN(C(=O)c5ccncc5)C[C@@H]34)cc2)cc1, the inhibition was 98.5% (active).
CC(=O)Nc1ccc2c(c1)C(=O)N(C)[C@H]1CC[C@H](CC(=O)NCc3ccccc3Cl)O[C@H]1CO2 gave an inhibition of -40.6%.
With Cn1cnc(S(=O)(=O)N2C[C@@H](O)COC[C@H]3O[C@H](CC(=O)N4CCN(c5ccccc5)CC4)CC[C@@H]32)c1 the inhibition was -64.3%.
Work on C[C@H](CO)N1C[C@H](C)[C@H](CN(C)Cc2ccc(Cl)c(Cl)c2)OCCCC[C@H](C)Oc2ccc(NC(=O)NC3CCCCC3)cc2C1=O yielded an inhibition of 86.3%.
Work on O=C(NC[C@@H]1[C@@H](c2ccccc2)[C@@H](CO)N1Cc1ccccn1)C1CCC1 yielded an inhibition of 31.9%.
